Compounds without any hit were thinned out: in the full panel of roughly 83,000, 20% have a hit.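 Cells were grown in 96-well plates and exposed to the test compound at a single concentration for 48 hours; results are reported as percent growth, with values below 10 considered active.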 The source made the active and inactive calls.
How the values were obtained:
Test in all cases: NCI-60 one-dose screen, 48 h (100 = growth as untreated, 0 = no growth, -100 = all killed)
SR leukemia = conditions: 10 µM
RPMI-8226 leukemia = conditions: 10 µM
OVCAR-8 ovarian = conditions: 10 µM
OVCAR-5 ovarian = conditions: 10 µM
OVCAR-4 ovarian = conditions: 10 µM
SK-OV-3 ovarian = conditions: 10 µM
IGROV1 ovarian = conditions: 10 µM
OVCAR-3 ovarian = conditions: 10 µM
HS 578T breast = conditions: 10 µM
NCI/ADR-RES ovarian = conditions: 10 µM
T-47D breast = conditions: 10 µM
BT-549 breast = conditions: 10 µM
MDA-MB-435 melanoma = conditions: 10 µM
SW-620 colon = conditions: 10 µM
MCF7 breast = conditions: 10 µM unless noted
HCT-116 colon = conditions: 10 µM
HCC-2998 colon = conditions: 10 µM
KM12 colon = conditions: 10 µM

Measured: growth

O=c1cc(-c2ccccc2)[nH]c(=S)[nH]1
inactive: SR leukemia 91.9% | RPMI-8226 leukemia 89.6% | OVCAR-8 ovarian 111% | OVCAR-5 ovarian 98.4% | OVCAR-4 ovarian 110% | SK-OV-3 ovarian 113% | IGROV1 ovarian 104% | OVCAR-3 ovarian 106% | HS 578T breast 103% | NCI/ADR-RES ovarian 101% | T-47D breast 107% | BT-549 breast 97.5% | MDA-MB-435 melanoma 104% | SW-620 colon 104% | MCF7 breast 95.3% | HCT-116 colon 101% | HCC-2998 colon 104% | KM12 colon 96.7%

C=CC(O)CCC (centres undefined)
inactive: SR leukemia 92.4% | RPMI-8226 leukemia 103% | OVCAR-8 ovarian 101% | OVCAR-5 ovarian 103% | OVCAR-4 ovarian 95.6% | SK-OV-3 ovarian 108% | IGROV1 ovarian 121% | OVCAR-3 ovarian 113% | HS 578T breast 110% | NCI/ADR-RES ovarian 103% | T-47D breast 113% | BT-549 breast 112% | MDA-MB-435 melanoma 90.4% | SW-620 colon 101% | MCF7 breast 95.3% | HCT-116 colon 112% | HCC-2998 colon 113% | KM12 colon 109%

O=C(CCl)N1CCN(C/C=C/c2ccccc2)CC1
inactive: SR leukemia 23.1% | RPMI-8226 leukemia 90.5% | OVCAR-8 ovarian 80% | OVCAR-5 ovarian 111% | OVCAR-4 ovarian 81.6% | SK-OV-3 ovarian 99.7% | IGROV1 ovarian 40.8% | OVCAR-3 ovarian 116% | HS 578T breast 100% | NCI/ADR-RES ovarian 105% | T-47D breast 83.8% | BT-549 breast 94% | MDA-MB-435 melanoma 85% | SW-620 colon 90.3% | MCF7 breast 62.1% | HCT-116 colon 68.5% | HCC-2998 colon 125% | KM12 colon 112%

O=C(O)c1cccc([N+](=O)[O-])c1
inactive: SR leukemia 97.4% | RPMI-8226 leukemia 120% | OVCAR-8 ovarian 103% | OVCAR-5 ovarian 120% | OVCAR-4 ovarian 105% | SK-OV-3 ovarian 113% | IGROV1 ovarian 113% | OVCAR-3 ovarian 109% | HS 578T breast 110% | NCI/ADR-RES ovarian 107% | T-47D breast 109% | BT-549 breast 108% | MDA-MB-435 melanoma 111% | SW-620 colon 111% | MCF7 breast 99.2% | HCT-116 colon 102% | HCC-2998 colon 102% | KM12 colon 105%

CCOC(=O)c1cc2cccc(OC)c2oc1=O
inactive: SR leukemia 104% | RPMI-8226 leukemia 95.4% | OVCAR-8 ovarian 116% | OVCAR-5 ovarian 114% | OVCAR-4 ovarian 109% | SK-OV-3 ovarian 117% | IGROV1 ovarian 108% | OVCAR-3 ovarian 138% | HS 578T breast 121% | NCI/ADR-RES ovarian 111% | T-47D breast 106% | BT-549 breast 88.6% | MDA-MB-435 melanoma 110% | SW-620 colon 111% | MCF7 breast 105% | HCT-116 colon 101% | HCC-2998 colon 108% | KM12 colon 113%

CC1(C)OC(=O)C(c2ccsc2)C(=O)O1
inactive: SR leukemia 103% | RPMI-8226 leukemia 103% | OVCAR-8 ovarian 109% | OVCAR-5 ovarian 105% | OVCAR-4 ovarian 102% | SK-OV-3 ovarian 106% | IGROV1 ovarian 103% | OVCAR-3 ovarian 106% | HS 578T breast 99% | NCI/ADR-RES ovarian 97.7% | T-47D breast 90.4% | BT-549 breast 124% | MDA-MB-435 melanoma 101% | SW-620 colon 108% | MCF7 breast 104% | HCT-116 colon 92.1% | HCC-2998 colon 107% | KM12 colon 102%

CCS(=O)(=O)c1cc(=O)[nH]c(=O)[nH]1
inactive: SR leukemia 57.6% | RPMI-8226 leukemia 124% | OVCAR-8 ovarian 114% | OVCAR-5 ovarian 106% | OVCAR-4 ovarian 102% | SK-OV-3 ovarian 116% | IGROV1 ovarian 136% | OVCAR-3 ovarian 112% | HS 578T breast 113% | NCI/ADR-RES ovarian 103% | T-47D breast 114% | BT-549 breast 115% | MDA-MB-435 melanoma 86.7% | SW-620 colon 112% | MCF7 breast 106% | HCT-116 colon 104% | HCC-2998 colon 116% | KM12 colon 107%

COc1ccccc1N=Nc1c(O)ccc2cc(S(=O)(=O)O)ccc12
inactive: SR leukemia 91.7% | RPMI-8226 leukemia 99.6% | OVCAR-8 ovarian 93.2% | OVCAR-5 ovarian 103% | OVCAR-4 ovarian 105% | SK-OV-3 ovarian 88.8% | IGROV1 ovarian 110% | OVCAR-3 ovarian 101% | HS 578T breast 100% | NCI/ADR-RES ovarian 99.8% | T-47D breast 91.4% | BT-549 breast 99.4% | MDA-MB-435 melanoma 108% | SW-620 colon 103% | MCF7 breast 93.2% | HCT-116 colon 103% | HCC-2998 colon 96.3% | KM12 colon 104%

O=C1C=C(Nc2ccc([N+](=O)[O-])cc2)c2ccccc2C1=O
inactive: SR leukemia 23.9% | RPMI-8226 leukemia 18% | OVCAR-8 ovarian 35.1% | OVCAR-5 ovarian 86.9% | OVCAR-4 ovarian 45.3% | SK-OV-3 ovarian 62.3% | IGROV1 ovarian 60.8% | HS 578T breast 47.5% | NCI/ADR-RES ovarian 32.5% | T-47D breast 20% | SW-620 colon 40.4% | MCF7 breast 26.5% | HCT-116 colon 18% | HCC-2998 colon 72.4% | KM12 colon 32.4%
active: OVCAR-3 ovarian 7.94% | BT-549 breast -1.53% | MDA-MB-435 melanoma -88.2%

Cc1cc(C)c(CC(=O)O)c(C)c1
inactive: SR leukemia 98.5% | RPMI-8226 leukemia 112% | OVCAR-8 ovarian 102% | OVCAR-5 ovarian 103% | OVCAR-4 ovarian 95.1% | SK-OV-3 ovarian 110% | IGROV1 ovarian 108% | OVCAR-3 ovarian 104% | HS 578T breast 109% | NCI/ADR-RES ovarian 103% | T-47D breast 106% | BT-549 breast 104% | MDA-MB-435 melanoma 104% | SW-620 colon 102% | MCF7 breast 95.9% | HCT-116 colon 105% | HCC-2998 colon 111% | KM12 colon 103%

CC1CC(O)C2C3(C)CCCC2(COC3=O)C12CCC1(CCOC1=O)O2 (centres undefined)
inactive: SR leukemia 114% | RPMI-8226 leukemia 117% | OVCAR-8 ovarian 127% | OVCAR-5 ovarian 104% | OVCAR-4 ovarian 103% | SK-OV-3 ovarian 105% | IGROV1 ovarian 113% | OVCAR-3 ovarian 110% | HS 578T breast 99% | NCI/ADR-RES ovarian 111% | T-47D breast 102% | BT-549 breast 96.1% | MDA-MB-435 melanoma 101% | SW-620 colon 102% | MCF7 breast 103% | HCT-116 colon 97.4% | HCC-2998 colon 122% | KM12 colon 107%

C/C(=C\c1ccc([N+](=O)[O-])cc1)C(=O)O
inactive: SR leukemia 96.3% | RPMI-8226 leukemia 95.8% | OVCAR-8 ovarian 99.2% | OVCAR-5 ovarian 104% | OVCAR-4 ovarian 99.2% | SK-OV-3 ovarian 104% | IGROV1 ovarian 110% | OVCAR-3 ovarian 110% | HS 578T breast 101% | NCI/ADR-RES ovarian 109% | T-47D breast 98.8% | BT-549 breast 94.2% | MDA-MB-435 melanoma 102% | SW-620 colon 102% | MCF7 breast 95.7% | HCT-116 colon 97.3% | HCC-2998 colon 101% | KM12 colon 103%

CCOC(=O)c1ccc(NC(=S)P(=O)(c2ccccc2)c2ccccc2)cc1
inactive: SR leukemia 69.3% | RPMI-8226 leukemia 64.4% | OVCAR-8 ovarian 107% | OVCAR-5 ovarian 105% | OVCAR-4 ovarian 99.6% | SK-OV-3 ovarian 107% | IGROV1 ovarian 110% | OVCAR-3 ovarian 92.2% | HS 578T breast 96.4% | NCI/ADR-RES ovarian 101% | T-47D breast 109% | BT-549 breast 101% | MDA-MB-435 melanoma 91.1% | SW-620 colon 102% | MCF7 breast 100% | HCT-116 colon 91.7% | HCC-2998 colon 108% | KM12 colon 96.2%

CCOc1ccc(I)cc1
inactive: SR leukemia 114% | RPMI-8226 leukemia 131% | OVCAR-8 ovarian 96.7% | OVCAR-5 ovarian 94% | OVCAR-4 ovarian 109% | SK-OV-3 ovarian 110% | IGROV1 ovarian 117% | OVCAR-3 ovarian 116% | HS 578T breast 111% | NCI/ADR-RES ovarian 101% | T-47D breast 114% | BT-549 breast 116% | MDA-MB-435 melanoma 112% | SW-620 colon 105% | MCF7 breast 98.2% | HCT-116 colon 102% | HCC-2998 colon 106% | KM12 colon 95.2%

COc1cc(C2c3cc4c(cc3C3OC(=O)C2C3CO)OCO4)cc(OC)c1OC (centres undefined)
inactive: RPMI-8226 leukemia 18.3% | OVCAR-5 ovarian 27.1% | OVCAR-4 ovarian 28.3% | IGROV1 ovarian 13.7% | HS 578T breast 33.8% | T-47D breast 70.6% | SW-620 colon 23.1% | MCF7 breast 17% | HCC-2998 colon 19%
active: SR leukemia 4.01% | OVCAR-8 ovarian 3.3% | SK-OV-3 ovarian -7.31% | OVCAR-3 ovarian -21.9% | NCI/ADR-RES ovarian -2.7% | BT-549 breast -24.4% | MDA-MB-435 melanoma -45% | HCT-116 colon 7.29% | KM12 colon 1.84%

c1ccc(Sc2ccccc2)cc1
inactive: SR leukemia 82.9% | RPMI-8226 leukemia 99.7% | OVCAR-8 ovarian 102% | OVCAR-5 ovarian 104% | OVCAR-4 ovarian 111% | SK-OV-3 ovarian 104% | IGROV1 ovarian 117% | OVCAR-3 ovarian 106% | HS 578T breast 115% | NCI/ADR-RES ovarian 112% | T-47D breast 99.6% | BT-549 breast 100% | MDA-MB-435 melanoma 99.6% | SW-620 colon 107% | MCF7 breast 97.6% | HCT-116 colon 110% | HCC-2998 colon 105% | KM12 colon 102%

CCC/C=C(/C(C)=O)C(=O)OCC
active: HCC-2998 colon 7.66%
inactive: SR leukemia 160% | RPMI-8226 leukemia 104% | OVCAR-8 ovarian 91.8% | OVCAR-5 ovarian 92.7% | OVCAR-4 ovarian 89.8% | SK-OV-3 ovarian 117% | IGROV1 ovarian 126% | OVCAR-3 ovarian 119% | HS 578T breast 114% | NCI/ADR-RES ovarian 107% | T-47D breast 107% | BT-549 breast 112% | MDA-MB-435 melanoma 108% | SW-620 colon 106% | MCF7 breast 114% | HCT-116 colon 109% | KM12 colon 102%

O=C(Cc1ccccc1)Cc1ccccc1
inactive: SR leukemia 104% | RPMI-8226 leukemia 103% | OVCAR-8 ovarian 89.6% | OVCAR-5 ovarian 95.8% | OVCAR-4 ovarian 97.2% | SK-OV-3 ovarian 99.8% | IGROV1 ovarian 104% | OVCAR-3 ovarian 106% | HS 578T breast 106% | NCI/ADR-RES ovarian 110% | T-47D breast 102% | BT-549 breast 107% | MDA-MB-435 melanoma 105% | SW-620 colon 101% | MCF7 breast 106% | HCT-116 colon 98.1% | HCC-2998 colon 114% | KM12 colon 103%

Source: PubChem BioAssay (NCI)
